Screens deposited in PubChem BioAssay by National Center for Advancing Translational Sciences (NCATS).
Only some compounds are listed: those with a hit (about 7.5% of all), similar ones and a draw of the others.
NPC1 promoter act: NPC1 promoter activation | Huh7 NPC1 promoter luciferase reporter, 24 h | Potency, µM (titrated, usually from 9.22 µM), for inactives: at the top dose activation, actives largely listed as activators | 320,000 tested, 2.4% active; further: % of control where 0% means no effect; nearly all actives have a fitted effect of over 60% in size
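Readout is luciferase luminescence, reflecting NPC1 promoter activation in stably transfected Huh7 cells after 24 h compound exposure at 37 °C in reduced-serum medium with 10% FBS.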
SMN2 splice enh: enhancers of SMN2 splice variant expression; HEK293 SMN2-luciferase splicing reporter, luminescence, 30-36 h; Potency, µM (doses to about 46.1 µM), inactives show at the highest dose activity change, positive = activation, actives largely listed as activators; 210,000 tested, 2.8% active; AID 1458; further: % of control where 0% means no effect; nearly all actives have a fitted effect of over 55% in size
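HEK293 cells carry an SMN2 […]–luciferase reporter in which exon 7 inclusion puts luciferase in frame. Cells were plated 10-12 h before compound addition, then incubated 30-36 h at 37C. ONE-Glo luminescence was read; sodium butyrate at 4.5 mM final served as control.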
ELG1 genotox: inducers of genotoxicity in HEK293T ELG1-luciferase cells; HEK293T ELG1-luciferase reporter, luminescence, 16 h; 330,000 tested, 1.3% active; Potency, µM (highest dose often 46 µM), without a hit: at the top dose activity change, positive = activation, hits mostly activators; further: % of control where 0% means no effect; nearly all actives have a fitted effect of over 60% in size
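Genotoxicity was scored as increased ELG1-luciferase reporter signal, measured by ONE-Glo luminescence (30 min, room temperature). Compound or vehicle exposure of the HEK293T reporter cells lasted 16 hr at 37°C.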
Rab9 promoter act: activators of Rab9 promoter. Huh7 Rab9 promoter-luciferase reporter, luminescence, 24 h. Potency, µM (highest dose often 9.22 µM), for inactives: top-dose activation, negative = inhibition, usual class: activators. 320,000 tested, 2.8% active. AID 485297; further: % of control where 0% means no effect; nearly all actives have a fitted effect of over 60% in size
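Luminescence read-out: Huh7 cells stably expressing Rab9-luciferase, treated 24 h with compound at 37 °C, then lysed with luciferase reagent for 10 min at ambient before reading.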
FLuc counter: counter-screen for miR-21 project: firefly luciferase inhibitors or activators; P08659; purified FLuc, Km substrates, luminescence inhibition; Potency, µM (series often up to 57.5 µM), without a hit: at the top dose activity change, negative = inhibition, most hits filed as inhibitors; 360,000 tested, 6.9% active; AID 588342;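 further: plate controls were vehicle for no effect and reference inhibitor for full effect; nearly all actives have a fitted effect of over 55% in size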
Target sequence (P08659 whole entry, looked up): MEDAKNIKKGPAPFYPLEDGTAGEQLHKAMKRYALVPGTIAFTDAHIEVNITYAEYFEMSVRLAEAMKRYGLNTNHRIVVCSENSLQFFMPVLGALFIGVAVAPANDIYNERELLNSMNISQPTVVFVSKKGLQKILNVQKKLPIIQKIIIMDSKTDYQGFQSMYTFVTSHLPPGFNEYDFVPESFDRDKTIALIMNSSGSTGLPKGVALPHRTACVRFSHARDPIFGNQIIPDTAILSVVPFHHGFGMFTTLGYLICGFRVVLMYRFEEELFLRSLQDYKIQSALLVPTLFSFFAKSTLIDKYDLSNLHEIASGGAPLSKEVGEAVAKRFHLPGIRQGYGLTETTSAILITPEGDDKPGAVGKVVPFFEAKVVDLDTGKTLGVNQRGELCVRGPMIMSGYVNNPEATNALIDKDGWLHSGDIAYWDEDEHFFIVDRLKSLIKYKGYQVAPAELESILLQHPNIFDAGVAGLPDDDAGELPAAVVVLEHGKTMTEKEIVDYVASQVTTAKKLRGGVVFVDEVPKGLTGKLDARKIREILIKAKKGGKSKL
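Purified P. pyralis luciferase (10nM final) with 10uM D-luciferin and 10uM ATP (Km levels) in 50mM Tris acetate pH 7.5, 10mM Mg acetate, 0.01% Tween-20, 0.05% BSA; qHTS 6-point titration, ~60 µM downward; luminescence read.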
An asterisk follows results filed as active; u = inconclusive; x = not tested or not shown; [ ] = dose if it differs, or a comment. The call rests on the fitted dose curve; in most records, active means well fitted curve in the direction sought with a large enough effect; inconclusive means small, poorly fitted or top-dose-only effect, or another doubt; inactive means no such curve, though single readings can be large; an effect the other way counts as inactive or inconclusive. Potency means the concentration at half of the fitted maximal effect.

SMILES | NPC1 promoter act | SMN2 splice enh | ELG1 genotox | Rab9 promoter act | FLuc counter
O=C(Nc1cccc(Cl)c1)c1cnc[nH]1 | 3.98µM* | 11.2µM* | u | 4.47µM* | -22.7%
Cc1cc(N)c(-n2cc3c(=O)n(C)c(=O)n(C)c3c2)cc1C | 16.2% | u | u | u | 16.9µM*
N#Cc1ccc(-c2csc(N3CCC(C(N)=O)CC3)n2)cc1 | x | x | x | x | -9.8%
Nc1c2c(nc3sc4c(c13)CCCCC4)CCCCC2 | 1.41µM* | u | u | 1.58µM* | 1.69µM*
O=C(Nc1cccnc1)c1cn(-c2ccccc2)nc1-c1cccs1 | 18.3% | 2.7% | 9.3% | 1.2% | 3.01µM*
COc1ccc(-c2nc(-c3cccc(C)c3)nc(Cl)c2C#N)cc1 | -4.6% | -10.2% | 0.0% | -5.1% | -2.5%
O=C(Nc1ccccc1F)c1ccc(-c2cccc([N+](=O)[O-])c2)o1 | u | x | u | u | 13.5µM*
CSc1nsc2nc(=O)c(/C=C3\C(C)=Nc4ccc(C)cc43)c(N)n12 | -12.2% | -46.8% | -23.5% | -10.2% | 13.5µM*
CC(=O)Nc1ccc2[nH]ccc2c1 | -0.3% | x | 3.8% | 0.4% | 4.0%
CC(=O)Oc1ccc(-c2cccc(C(=O)O)c2)cc1 | 11.6% | -6.8% | u | -1.2% | 3.79µM*
CC(C)(C)c1ccc(-c2nc(C=O)c3ccccn23)cc1 | 2.2% | -14.0% | 1.0% | 4.1% | 15.1µM*
COc1ccc2[nH]cc(CCNC(=O)c3cnn(-c4ccc(C)cc4)c3C3CCN(C(=O)OC(C)(C)C)CC3)c2c1 | x | x | x | x | -2.5%
COc1ccc(OC)c(CNC(=O)c2ccc(Sc3ccc(C)cc3)c(N)c2)c1 | x | x | x | x | -14.7%
C(=N\n1cnnc1)/c1cccs1 | 4.5% | u | 3.0% | 1.6% | -0.3%
O=C(CNc1ccc2ccccc2c1)N/N=C/c1ccncc1 | 0.3% | x | -0.9% | 0.6% | u
N#CC1(c2nc3ccccc3[nH]2)CC1c1ccc2c(c1)OCO2 (configuration not stated) | 1.3% | 10.7% | 2.7% | 0.0% | 19µM*
CCc1nnc(NS(=O)(=O)c2ccc(NC(=O)/C=C/C(=O)O)cc2)s1 | -3.9% | x | -2.0% | -0.9% | -12.6%
CCC(CC)NC(=O)c1n[nH]c(=O)c2ccccc12 | 0.1% | -6.8% | 17.7% | -0.3% | 6.8%
Cc1cc(NC(=O)CSc2nnc(CNC(=O)c3ccc(C(C)(C)C)cc3)o2)no1 | -1.6% | x | 2.2% | 5.5% | -20.0%
O=C(O)CCNS(=O)(=O)c1ccccc1C(F)(F)F | 2.3% | 3.5% | 4.0% | 2.6% | 2.9%
c1ccc(-c2ccc(-c3ccccn3)s2)nc1 | u | x | u | 3.98µM* | 1.51µM*
O=C(NCC1CCCO1)c1ccc(COc2ccccc2Br)cc1 (configuration not stated) | 0.6% | -10.3% | 1.8% | -6.5% | 23.9µM*
CCn1c(C)cc(/C=C2\NC(=O)N(Cc3ccc(Cl)cc3)C2=O)c1C | -4.0% | 1.2% | 11.0% | -1.5% | 0.2%
O=C(COc1ccccc1)NCCSCc1ccccc1Cl | 19.7% | x | 16.7% | 6.5% | 26.9µM*
Cc1nn(-c2ccccc2Cl)c(Cl)c1/C=N/Nc1cccc(C(=O)O)c1 | u | 0.0708µM* | u | 0.0355µM* | 0.12µM*
SMILES | NPC1 promoter act | SMN2 splice enh | ELG1 genotox | Rab9 promoter act | FLuc counter
Cc1[nH]c2ccccc2c1C(=O)/C=C/c1ccccc1Cl | 3.16µM* | 11.2µM* | u | 3.16µM* | 8.49µM*
CC(C)COc1ccc(/C(=N/O)c2ccccc2)cc1 | 20.1% | -13.5% | u | 21.6% | 16.9µM*
Cc1ccc(CNC(=O)c2ccc([N+](=O)[O-])o2)cc1 | -3.9% | -7.6% | -0.3% | -6.0% | 2.8%
Cn1cccc1/C=C1\SC(=S)N(NC(=O)c2ccccc2O)C1=O | -1.3% | x | 5.3% | 0.5% | -14.5%
O=C(NCc1cccs1)C(=O)NCC1OCCCN1S(=O)(=O)c1ccccc1 (configuration not stated) | -6.8% | 5.62µM* | -0.5% | 0.2% | 5.2%
Cc1ccn2c(NCc3ccccc3)c(-c3cccs3)nc2c1 | u | u | 8.7% | 3.16µM* | 15.1µM*
NC(=O)c1ccsc1NC(=O)c1ccc2c(c1)CCCC2 | u | 1.58µM* | 2.59µM* | u | 0.601µM*
Cc1ccc(-c2cc3nn(-c4ccccc4)c(N)c3c(=O)o2)cc1 | 25.4% | -28.2% | -2.0% | u | 6.01µM*
COc1ccccc1C(=O)NC(=S)N1CCCc2ccccc21 | -17.4% | -86.8% | 10.2% | 7.5% | 21.3µM*
